Bioassay records deposited in PubChem BioAssay by several laboratories.
sPLA2-III inh: Blocks human group III sPLA2 activity; actives 0.56% (n = 370,000); inhibition, % at 12.2 µM; QFRET BODIPY PC-A2 liposome hydrolysis, fluorescence; Q9NZ20;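 active = inhibition above mean plus 3 SD of compounds lying within the high and low control bounds, cut at about 19% in these data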
Target sequence (Q9NZ20 whole entry, looked up): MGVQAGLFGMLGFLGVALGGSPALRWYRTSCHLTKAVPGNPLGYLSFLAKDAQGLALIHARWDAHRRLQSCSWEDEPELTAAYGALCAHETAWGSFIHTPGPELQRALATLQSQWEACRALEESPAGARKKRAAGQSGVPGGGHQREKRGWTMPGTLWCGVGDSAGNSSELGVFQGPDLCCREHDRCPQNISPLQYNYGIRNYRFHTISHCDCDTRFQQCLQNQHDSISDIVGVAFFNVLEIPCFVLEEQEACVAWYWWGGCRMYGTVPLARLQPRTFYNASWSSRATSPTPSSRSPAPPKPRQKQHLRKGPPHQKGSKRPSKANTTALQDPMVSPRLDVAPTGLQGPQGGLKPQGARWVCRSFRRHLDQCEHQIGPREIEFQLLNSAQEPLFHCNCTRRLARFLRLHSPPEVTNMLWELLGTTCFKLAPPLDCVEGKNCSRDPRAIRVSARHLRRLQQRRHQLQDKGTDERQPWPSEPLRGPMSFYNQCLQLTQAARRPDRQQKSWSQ
SKN-1 inh: blocks SKN-1 activity in C. elegans. C. elegans VP596 Pgst-4::GFP/RFP ratio, acrylamide-induced, 24 h. inhibition, % at 21.8 µM. actives 0.49% (n = 360,000). AID 624304;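 active = interference check ratio from 0.5 to 1.5 plus GFP to RFP signal ratio inhibition reaching or exceeding a fixed threshold, cut at about 30% in these data, passing the limit was not always enough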
Efflux pump mplx: blocks antifungal efflux pumps in multiplex yeast assay | inhibition, % at 10 µM | actives 0.44% (n = 330,000) | AID 485275 | S. cerevisiae Candida pump triplex, Nile Red efflux;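 active = plate passing quality check with inhibition over a set limit, or well fluorescence over plate mean plus 4 SD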;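 note: Nile Red retained in pooled yeast measured as flow cytometry median fluorescence; higher means more Nile Red kept so more efflux inhibition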
SUMO Mot1 rescue: SUMOylation pathway inhibition by Mot1-301 growth rescue; growth rescue, % at 18.8 µM; AID 2716; actives 1% (n = 320,000); S. cerevisiae Mot1-301 growth rescue, ATP luminescence, 38.5C; percent above DMSO median, 100 means doubled;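 active = every valid replicate shows activation above 250% relative to neutral control wells; inactive = the rest, any valid replicate at or below 250%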
Mot1 SUMO dose: SUMO pathway inhibitors in yeast Mot1-301 growth. 2,300 tested, under 10 active. AID 493004. shares compounds with SUMO Mot1 rescue. growth activity, percent, % at 42 µM. S. cerevisiae Mot1-301 galactose growth, ATP luminescence, 24 h; -100 = growth of slx-deleted rescue strain;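 active = Signal drops as the depositor expects, and the fitted half-maximal dose is no more than ten times the top valid tested dose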;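 note: more negative values mean stronger growth rescue toward the control strain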
Large screens that a line does not name were inactive (follow-up assays come after a bar, where shown); ! = a repeat was not active. This is a sample that favours compounds with a hit; in the whole collection about 2.2% have one here.

Cn1c(CSc2nc3ccccc3s2)nnc1SCC(=O)NCCN1CCOCC1	SUMO Mot1 rescue 913 (no result: sPLA2-III inh) | Mot1 SUMO dose inactive
O=C(NCC1CCCO1)c1nn2c(C(F)(F)F)cc(-c3cc(Br)cs3)nc2c1Br (centres undefined)	SUMO Mot1 rescue 472 | Mot1 SUMO dose inactive
C[C@H](c1ccccc1)N1C[C@@H](COCc2ccccc2)Oc2cccc(N3CCCC3)c2S1(=O)=O	none (no result: SKN-1 inh, Efflux pump mplx, SUMO Mot1 rescue)
CCOc1cc(C=O)ccc1OCCSc1ccc(Cl)cc1	none
CCC(C)(C)NC(=O)C(c1ccc(C)cc1)N(CC1CCCO1)C(=O)CNC(=O)c1cccs1 (centres undefined)	SUMO Mot1 rescue 688 | Mot1 SUMO dose inactive
Cc1ccc(N/N=C2/CCCNC2=O)cc1	SUMO Mot1 rescue 528 | Mot1 SUMO dose inactive
C/C(CC(=O)Nc1cccnc1)=N\NC(=O)C(C)Oc1ccc(Cl)cc1Cl (centres undefined)	SUMO Mot1 rescue 671 | Mot1 SUMO dose inactive
Cc1ccccc1NS(=O)(=O)c1ccc(OCC(=O)NCc2ccccn2)cc1	none
CC(=O)Nc1ccc(C(=O)N/N=C/c2cc(Br)cc(Br)c2O)cc1	none
Cc1ccc(-n2c(SCC(=O)Nc3ccc4c(c3)OCCO4)nnc2-c2cccnc2)cc1	none (no result: SKN-1 inh, Efflux pump mplx, SUMO Mot1 rescue)
CCOc1ccc(-c2nnc3n2N=C(c2ccc(OC)cc2)CS3)cc1	none
CC(C)(C)NC(=O)CC1C(=O)NCCN1Cc1c(F)cccc1Cl (centres undefined)	SUMO Mot1 rescue 836 | Mot1 SUMO dose inactive
Cc1ccc(C2c3c(n[nH]c3C)C(=O)N2c2ccccc2)cc1 (centres undefined)	none (no result: SKN-1 inh, Efflux pump mplx, SUMO Mot1 rescue)
COC(=O)CC1COc2ccccc2N1C(=O)/C=C/c1ccccc1 (centres undefined)	none
OC(c1ccco1)c1nc(-c2cccs2)cs1 (centres undefined)	none (no result: Efflux pump mplx, SUMO Mot1 rescue)
O=C(NCc1ccccc1)[C@@H]1CCCN1C(=O)[C@H]1CCCN1C(=O)c1ccc(F)cc1	none (no result: SKN-1 inh, Efflux pump mplx, SUMO Mot1 rescue)
COc1ccc(S(=O)(=O)N2CCCc3nc(-c4ccc(F)cc4)ccc32)cc1	none (no result: SKN-1 inh, Efflux pump mplx, SUMO Mot1 rescue)
COc1ccc(CCNC(=O)c2cc(-c3ccco3)on2)cc1OC	SUMO Mot1 rescue 566 | Mot1 SUMO dose inactive
O=C(COC(=O)C(CO)NS(=O)(=O)c1ccc(Br)cc1)Nc1ccc2c(c1)OCCO2 (centres undefined)	none
CNS(=O)(=O)c1cccc(C(=O)NCC2(N3CCCCC3)CCCCC2)c1	SUMO Mot1 rescue 402 | Mot1 SUMO dose inactive
Cc1cccc(OCC(=O)NCCNC(=O)c2ccco2)c1	none
CN(CC(=O)NCc1cccs1)S(=O)(=O)c1cccc2nsnc12	SUMO Mot1 rescue 436 | Mot1 SUMO dose inactive
CCCCNC(=S)NNC(=O)c1sccc1C	none (no result: sPLA2-III inh)
O=C(COC(=O)/C=C/c1ccco1)Nc1ncc(C(F)(F)F)cc1Cl	SUMO Mot1 rescue 588 | Mot1 SUMO dose inactive
COc1ccc(C2C(C(C)=O)=C(O)C(=O)N2CCO)c(OC)c1 (centres undefined)	SUMO Mot1 rescue 893 | Mot1 SUMO dose inactive
COc1cc2cc(C)c3nnc(SCC(=O)Nc4cc(C)on4)n3c2cc1OC	SUMO Mot1 rescue 421 | Mot1 SUMO dose inactive
CN1C(=S)SC2CS(=O)(=O)CC21C (centres undefined)	SUMO Mot1 rescue 517 | Mot1 SUMO dose inactive
CCOc1ccc(C2CC(c3ccc(CC)cc3)n3nc(N)nc3N2)cc1 (centres undefined)	none
O=C(CSc1ncccc1C(=O)O)NC1CCCCC1	SUMO Mot1 rescue 420 | Mot1 SUMO dose inactive
CCOC(=O)c1cc(CC)sc1NC(=O)COC(=O)c1ccccn1	none
Cc1ccc(C(C(=O)NC2CCCCC2)N(CC2CCCO2)C(=O)CNC(=O)c2cccs2)cc1 (centres undefined)	none
Clc1ccc(-c2nnc(SCc3cccc4ccccc34)n2-c2ccc(Cl)cc2)cc1	none (no result: SKN-1 inh, Efflux pump mplx, SUMO Mot1 rescue)
Cc1nc(-c2ccc(Cl)cc2)sc1C1(C)CC(c2c(Cl)cccc2Cl)=NO1 (centres undefined)	SUMO Mot1 rescue 421 | Mot1 SUMO dose inactive
C[C@]12CS(=O)(=O)C[C@H]1SC(=S)N2c1ccccc1	none
C=CCn1c(COc2ccccc2)nnc1SCC(=O)Nc1ccc(Oc2ccccc2)cc1	none (no result: SKN-1 inh, Efflux pump mplx, SUMO Mot1 rescue)
Cc1cc2c(c(=O)o1)[C@@]1(C(=O)N(C)c3cc(Br)ccc31)C1=C(CCCC1=O)O2	none (no result: SKN-1 inh, Efflux pump mplx, SUMO Mot1 rescue)
CCN(CC)CCCN(Cc1cc2cc(OC)ccc2[nH]c1=O)C(=O)Nc1ccc(F)cc1	SUMO Mot1 rescue 463 | Mot1 SUMO dose inactive
Cc1ccc(CNC(=O)c2ccc(S(=O)(=O)N3CCCCC3)cc2)cc1	none (no result: Efflux pump mplx, SUMO Mot1 rescue)
O=C1COc2ccc(C(=O)COC(=O)c3ccc(F)cc3Cl)cc2N1	none
CCOC(=O)C1CC(c2ccccc2)=NNC1=O (centres undefined)	SUMO Mot1 rescue 504 | Mot1 SUMO dose inactive
O=S1(=O)CC=C(CSc2nc3ccccc3[nH]2)C1	none
CC(C)c1cc(N2CCOCC2)n2ncc(-c3ccccc3)c2n1	SUMO Mot1 rescue 489 | Mot1 SUMO dose inactive
CCOc1ccc(S(=O)(=O)N2CCN(C(=O)CN3C(=O)NC4(CCCC4)C3=O)CC2)cc1	SUMO Mot1 rescue 666 | Mot1 SUMO dose inactive
CN(C)c1ccc(/C=N\Nc2ccccn2)cc1	SUMO Mot1 rescue 458 | Mot1 SUMO dose inactive
COc1ccc(CCNC(=O)c2ccc(-c3cccc([N+](=O)[O-])c3)o2)cc1OC	none
Cc1ccc(-c2noc(C3CCCN(S(=O)(=O)c4ccc5ccccc5c4)C3)n2)o1 (centres undefined)	SUMO Mot1 rescue 765 | Mot1 SUMO dose inactive
Cc1ccc(NS(=O)(=O)c2c(C)[nH]c(C)c2C(=O)N2CCCCC2)c(Cl)c1	SUMO Mot1 rescue 477 | Mot1 SUMO dose inactive
COc1cc2nc(CN(C)Cc3ccc(SC)cc3)[nH]c(=O)c2cc1OC	none
CC(=O)c1c(N)[nH]c(-c2ccccc2)nc1=S	SUMO Mot1 rescue 886 (no result: sPLA2-III inh) | Mot1 SUMO dose inactive
COCCNC(=O)CN(c1ccc(F)cc1)S(=O)(=O)c1ccc2c(c1)OCCO2	none
COC(CNC(=O)C(=O)NCC1OCCN1C(=O)c1ccc(Cl)cc1)OC (centres undefined)	none
CN(c1ccc(F)cc1)S(=O)(=O)c1ccc(Cl)c(C(=O)NCC(c2ccco2)N2CCCCC2)c1 (centres undefined)	none (no result: Efflux pump mplx, SUMO Mot1 rescue)
COCCNC(=O)C(=O)NCC1OCCN1C(=O)c1ccc(Cl)cc1 (centres undefined)	SUMO Mot1 rescue 525 | Mot1 SUMO dose inactive
Cc1ccc2nc3c(cc(C(=O)NCCN4CCOCC4)c(=N)n3CCCN3CCOCC3)c(=O)n2c1	SUMO Mot1 rescue 674 (no result: sPLA2-III inh) | Mot1 SUMO dose inactive
O=S(=O)(Cc1ccccc1)NCc1ccccn1	SUMO Mot1 rescue 611 (no result: sPLA2-III inh) | Mot1 SUMO dose inactive
Cc1ccc(NC(=O)/C=N/OCC(=O)NCc2ccccc2Cl)cc1	SUMO Mot1 rescue 464 | Mot1 SUMO dose inactive
Cc1ccc(CSc2nnc(-c3cccs3)o2)cc1C	none (no result: SKN-1 inh, Efflux pump mplx, SUMO Mot1 rescue)
S=C(NCCc1c[nH]c2ccccc12)NC1CC1	SUMO Mot1 rescue 401 | Mot1 SUMO dose inactive
C1CCCCCC2(CCCCC1)OCC(CN1CCOCC1)O2 (centres undefined)	none
Cc1ccc(C(=O)O)cc1N=Cc1cc(Br)cc(Br)c1O	SUMO Mot1 rescue 858 (no result: sPLA2-III inh) | Mot1 SUMO dose inactive
Cc1cc(=O)oc(C)c1C(=O)Nc1ccc(Cl)cn1	SUMO Mot1 rescue 421 | Mot1 SUMO dose inactive
